# Reference: PubChem BioAssay AID1159580 (chemical genetic matrix, 2015)
# About 2,000 (36%) of roughly 5,500 compounds were called active. Inconclusive results (about 18%) are left out. The list shows a part of the results. Values without a mark were called inactive. No stated cut-off is given here; in the data, active means normalized growth mostly below about 0.91 (no sharp cut-off); inconclusive means no clear call, values can overlap the other calls; inactive means mostly above about 0.92.
# Experiment: chemical genetic growth profiling, strain panel (AID 1159580);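 further: tested at 20 µM; growth read once vehicle control cultures reached saturation at 30 °C; 1 = growth at the plate median or of vehicle wells; lower values mean less growth of the strain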
# Conditions: growth OD
# [1] = S. cerevisiae deletion strains, locus YAL013W, strain DEP1, hits give low values
# [2] = S. cerevisiae deletion strains, locus YBR229C, strain ROT2, hits give low values
# [3] = S. cerevisiae deletion strains, locus YCL061C, strain MRC1, hits give low values
# [4] = S. cerevisiae deletion strains, locus YDL101C, strain DUN1, hits give low values
# [5] = S. cerevisiae deletion strains, locus YDL134C, strain PPH21, hits give low values
# [6] = S. cerevisiae deletion strains, locus YDR150W, strain NUM1, hits give low values
# [7] = S. cerevisiae deletion strains, locus YEL061C, strain CIN8, hits give low values
# [8] = S. cerevisiae deletion strains, locus YGR078C, strain PAC10, hits give low values
# [9] = S. cerevisiae deletion strains, locus YHR030C, strain SLT2, hits give low values
# [10] = S. cerevisiae deletion strains, locus YHR087W, strain rtc3, hits give low values
# [11] = S. cerevisiae deletion strains, locus YJR043C, strain POL32, hits give low values
# [12] = S. cerevisiae deletion strains, locus YJR075W, strain HOC1, hits give low values
# [13] = S. cerevisiae deletion strains, locus YKL190W, strain CNB1, hits give low values
# [14] = S. cerevisiae deletion strains, locus YLR039C, strain RIC1, hits give low values
# [15] = S. cerevisiae deletion strains, locus YLR058C, strain SHM2 (second series), hits give low values
# [16] = S. cerevisiae deletion strains, locus YLR085C, strain ARP6, hits give low values
# [17] = S. cerevisiae deletion strains, locus YLR262C, strain YPT6, hits give low values
# [18] = S. cerevisiae deletion strains, locus YML094W, strain GIM5, hits give low values
# [19] = S. cerevisiae deletion strains, locus YMR219W, strain ESC1, hits give low values
# [20] = S. cerevisiae deletion strains, locus YMR263W, strain SAP30, hits give low values
# [21] = S. cerevisiae deletion strains, locus YMR307W, strain GAS1, hits give low values
# [22] = S. cerevisiae deletion strains, locus YNL153C, strain GIM3, hits give low values
# [23] = S. cerevisiae deletion strains, locus YNL298W, strain CLA4 (second series), hits give low values
# [24] = S. cerevisiae deletion strains, locus YNL322C, strain KRE1, hits give low values
# [25] = S. cerevisiae deletion strains, locus YNR030W, strain Alg12, hits give low values
# [26] = S. cerevisiae deletion strains, locus YOL006C, strain TOP1, hits give low values
# [27] = S. cerevisiae deletion strains, locus YPL055C, strain LGE1, hits give low values
# [28] = S. cerevisiae deletion strains, locus YPL241C, strain CIN2, hits give low values
# [29] = S. cerevisiae deletion strains, locus YPR135W, strain CTF4, hits give low values
# [30] = S. cerevisiae strains, strain wild type, hits give low values
smiles,measurement,setting,value
Cn1c(SCc2ccccc2)nnc1-c1ccc2ncccc2c1,normalized growth,[1],1
same,normalized growth,[2],0.997
same,normalized growth,[3],1.01
same,normalized growth,[4],0.986
same,normalized growth,[5],1.01
same,normalized growth,[6],0.902
same,normalized growth,[7],0.987
same,normalized growth,[8],1
same,normalized growth,[9],1.18
same,normalized growth,[10],0.999
same,normalized growth,[11],0.997
same,normalized growth,[12],0.991
same,normalized growth,[13],0.994
same,normalized growth,[14],1.1
same,normalized growth,[15],0.997
same,normalized growth,[16],1.05
same,normalized growth,[17],1.1
same,normalized growth,[18],1.01
same,normalized growth,[19],0.999
same,normalized growth,[20],0.989
same,normalized growth,[21],1.41 [resistant] (active)
same,normalized growth,[22],0.997
same,normalized growth,[23],1.07
same,normalized growth,[24],0.992
same,normalized growth,[25],1.02
same,normalized growth,[26],1.01
same,normalized growth,[27],0.99
same,normalized growth,[28],1.02
same,normalized growth,[29],1.08
Cn1c(SCC(=O)N2CCOCC2)nnc1-c1ccc2ncccc2c1,normalized growth,[1],0.996
same,normalized growth,[2],1.01
same,normalized growth,[3],1.02
same,normalized growth,[4],1.03
same,normalized growth,[5],0.963
same,normalized growth,[6],0.929
same,normalized growth,[7],1.03
same,normalized growth,[8],1.02
same,normalized growth,[9],1.08
same,normalized growth,[10],1.01
same,normalized growth,[11],1.01
same,normalized growth,[12],1.03
same,normalized growth,[14],0.971
same,normalized growth,[15],0.995
same,normalized growth,[16],1.1
same,normalized growth,[17],0.942
same,normalized growth,[18],1.06
same,normalized growth,[19],1
same,normalized growth,[20],1
same,normalized growth,[22],1
same,normalized growth,[23],1.03
same,normalized growth,[24],0.992
same,normalized growth,[25],1.03
same,normalized growth,[26],1.03
same,normalized growth,[27],1.04
same,normalized growth,[28],1.05
same,normalized growth,[29],1.03
same,normalized growth,[30],0.984
CCOC(=O)C1=C(O)C(=O)N(Cc2ccccc2)C1,normalized growth,[1],1.02
same,normalized growth,"S. cerevisiae deletion strains, locus YBR021W, strain FUR4, hits give low values",1.02
same,normalized growth,[2],1
same,normalized growth,"S. cerevisiae deletion strains, locus YCL029C, strain bik1, hits give low values",1.01
same,normalized growth,"S. cerevisiae deletion strains, locus YDL035C, strain GPR1, hits give low values",1.01
same,normalized growth,"S. cerevisiae deletion strains, locus YDL074C, strain BRE1, hits give low values",1
same,normalized growth,[4],1.01
same,normalized growth,[5],1
same,normalized growth,"S. cerevisiae deletion strains, locus YDL185W, strain tfp1, hits give low values",1.02
same,normalized growth,"S. cerevisiae deletion strains, locus YDL192W, strain arf1, hits give low values",1.01
same,normalized growth,"S. cerevisiae deletion strains, locus YDR101C, strain arx1, hits give low values",1
same,normalized growth,[6],1.01
same,normalized growth,"S. cerevisiae deletion strains, locus YDR162C, strain NBP2, hits give low values",0.995
same,normalized growth,"S. cerevisiae deletion strains, locus YDR318W, strain mcm21, hits give low values",1.02
same,normalized growth,"S. cerevisiae deletion strains, locus YDR388W, hits give low values",1
same,normalized growth,"S. cerevisiae deletion strains, locus YDR502C, strain sam2, hits give low values",0.994
same,normalized growth,[7],1.01
same,normalized growth,"S. cerevisiae deletion strains, locus YER110C, hits give low values",1.02
same,normalized growth,"S. cerevisiae deletion strains, locus YER155C, strain BEM2, hits give low values",1
same,normalized growth,"S. cerevisiae deletion strains, locus YER167W, strain BCK2, hits give low values",1.03
same,normalized growth,"S. cerevisiae deletion strains, locus YGL078C, strain dbp3, hits give low values",1
same,normalized growth,"S. cerevisiae deletion strains, locus YGL086W, strain mad1, hits give low values",1.02
same,normalized growth,"S. cerevisiae deletion strains, locus YGL248W, strain PDE1, hits give low values",1.01
same,normalized growth,[8],1.01
same,normalized growth,"S. cerevisiae deletion strains, locus YGR135W, strain pre9, hits give low values",0.987
same,normalized growth,"S. cerevisiae deletion strains, locus YGR229C, strain SMI1, hits give low values",1
same,normalized growth,"S. cerevisiae deletion strains, locus YGR252W, strain gcn5, hits give low values",1.02
same,normalized growth,[9],1.01
same,normalized growth,"S. cerevisiae deletion strains, locus YHR079C, strain IRE1 (second series), hits give low values",1.02
same,normalized growth,"S. cerevisiae deletion strains, locus YHR094C, strain hxt1, hits give low values",1.01
same,normalized growth,"S. cerevisiae deletion strains, locus YHR129C, strain ARP1, hits give low values",1.02
same,normalized growth,"S. cerevisiae deletion strains, locus YHR200W, strain rpn10, hits give low values",1.01
same,normalized growth,"S. cerevisiae deletion strains, locus YIL066C, strain RNR3, hits give low values",1
same,normalized growth,"S. cerevisiae deletion strains, locus YIL073C, strain SPO22, hits give low values",1.1
same,normalized growth,"S. cerevisiae deletion strains, locus YIL125W, strain kgd1, hits give low values",1
same,normalized growth,"S. cerevisiae deletion strains, locus YIR030C, strain dcg1, hits give low values",1.01
same,normalized growth,"S. cerevisiae deletion strains, locus YJL095W, strain BCK1, hits give low values",1.01
same,normalized growth,"S. cerevisiae deletion strains, locus YJL134W, strain LCB3, hits give low values",1.01
same,normalized growth,"S. cerevisiae deletion strains, locus YJL168C, strain set2, hits give low values",1.01
same,normalized growth,"S. cerevisiae deletion strains, locus YJL187C, strain SWE1 (second series), hits give low values",1.01
same,normalized growth,[11],1.04
same,normalized growth,[12],0.997
same,normalized growth,"S. cerevisiae deletion strains, locus YKL009W, strain mrt4, hits give low values",1.03
same,normalized growth,"S. cerevisiae deletion strains, locus YKL068W, hits give low values",1
same,normalized growth,"S. cerevisiae deletion strains, locus YKL085W, strain MDH1 (second series), hits give low values",1.02
same,normalized growth,"S. cerevisiae deletion strains, locus YKL085W, strain MDH1, hits give low values",1.02
same,normalized growth,[13],1.01
same,normalized growth,"S. cerevisiae deletion strains, locus YKR001C, strain vps1, hits give low values",1.01
same,normalized growth,[14],1.05
same,normalized growth,"S. cerevisiae deletion strains, locus YLR058C, strain SHM2, hits give low values",1.02
same,normalized growth,"S. cerevisiae deletion strains, locus YLR102C, strain apc9, hits give low values",1.01
same,normalized growth,[17],0.993
same,normalized growth,"S. cerevisiae deletion strains, locus YLR268W, strain sec22, hits give low values",0.982
same,normalized growth,"S. cerevisiae deletion strains, locus YLR330W, strain CHS5, hits give low values",1.01
same,normalized growth,"S. cerevisiae deletion strains, locus YLR342W, strain FKS1 (second series), hits give low values",1.09
same,normalized growth,"S. cerevisiae deletion strains, locus YLR371W, strain rom2, hits give low values",1.01
same,normalized growth,"S. cerevisiae deletion strains, locus YLR418C, strain cdc73, hits give low values",0.977
same,normalized growth,"S. cerevisiae deletion strains, locus YML016C, strain PPZ1, hits give low values",1
same,normalized growth,"S. cerevisiae deletion strains, locus YML032C, strain rad52, hits give low values",1.03
same,normalized growth,"S. cerevisiae deletion strains, locus YML124C, strain tub3, hits give low values",1.01
same,normalized growth,"S. cerevisiae deletion strains, locus YMR078C, strain ctf18, hits give low values",1.02
same,normalized growth,"S. cerevisiae deletion strains, locus YMR223W, strain ubp8, hits give low values",1.03
same,normalized growth,[20],0.999
same,normalized growth,[21],1.03
same,normalized growth,"S. cerevisiae deletion strains, locus YNL067W, strain RPL9B, hits give low values",0.99
same,normalized growth,"S. cerevisiae deletion strains, locus YNL128W, strain TEP1, hits give low values",0.985
same,normalized growth,[22],0.994
same,normalized growth,"S. cerevisiae deletion strains, locus YNL233W, strain BNI4, hits give low values",1.01
same,normalized growth,"S. cerevisiae deletion strains, locus YNL250W, strain rad50, hits give low values",1
same,normalized growth,"S. cerevisiae deletion strains, locus YNL271C, strain bni1, hits give low values",1.01
same,normalized growth,"S. cerevisiae deletion strains, locus YNL298W, strain CLA4, hits give low values",1
same,normalized growth,"S. cerevisiae deletion strains, locus YNL307C, strain MCK1, hits give low values",1.02
same,normalized growth,[24],0.996
same,normalized growth,"S. cerevisiae deletion strains, locus YNR052C, strain pop2, hits give low values",1.02
same,normalized growth,[26],1.01
same,normalized growth,"S. cerevisiae deletion strains, locus YOL012C, strain htz1",0.868
same,normalized growth,"S. cerevisiae deletion strains, locus YOL147C, strain pex11, hits give low values",1.01
same,normalized growth,"S. cerevisiae deletion strains, locus YOR061W, strain CKA2, hits give low values",1.01
same,normalized growth,"S. cerevisiae deletion strains, locus YOR069W, strain VPS5, hits give low values",1.01
same,normalized growth,"S. cerevisiae deletion strains, locus YOR136W, strain idh2, hits give low values",1.02
same,normalized growth,"S. cerevisiae deletion strains, locus YOR144C, strain elg1, hits give low values",1
same,normalized growth,"S. cerevisiae deletion strains, locus YOR184W, strain ser1, hits give low values",1.04
same,normalized growth,"S. cerevisiae deletion strains, locus YOR316C, strain cot1, hits give low values",1.01
same,normalized growth,[27],0.969
same,normalized growth,[28],1
same,normalized growth,"S. cerevisiae deletion strains, locus YPR119W, strain clb2, hits give low values",1
same,normalized growth,"S. cerevisiae deletion strains, locus YPR141C, strain kar3, hits give low values",1
same,normalized growth,"S. cerevisiae deletion strains, locus YPR163C, strain tif3, hits give low values",1.01
same,normalized growth,"S. cerevisiae deletion strains, locus YPR167C, strain met16, hits give low values",1.01
same,normalized growth,"S. cerevisiae deletion strains, strain wtn01, hits give low values",1
same,normalized growth,[30],1.01
